Screening data from PubChem.
VP16 counter: Gal4-VP16 reporter inhibition counter-screen; Potency, µM (series often up to 53.6 µM), actives largely listed as inhibitors; 310,000 tested, 3.5% active; Drosophila S2 Gal4-VP16 UAS-luciferase, luminescence, 20 h;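 further: Gal4-VP16 expression switched on by copper sulfate through the metallothionein promoter; nearly all actives have a fitted effect of over 50% in size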
DT40 TDP1 no CPT: qHTS for Inhibitors of human tyrosyl-DNA phosphodiesterase 1 (TDP1): qHTS in cells in absence of CPT; DT40 Tdp1-/- hTDP1 cells, no CPT, ATP luminescence, 48 h; Potency, µM (highest dose often 46.2 µM), hits mostly inhibitors; 420,000 tested, 15% active; further: nearly all actives have a fitted effect of over 55% in size
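Cells were dispensed at 400 per well, compounds added by pin tool, plates incubated ≥48 hr at 37 °C, then CellTiter-Glo added for 30 min at room temperature before luminescence reading. Line: DT40 Tdp1-/- complemented with hTDP1; camptothecin omitted.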
TDP1 inh: blocks human tyrosyl-DNA phosphodiesterase 1; Potency, µM (top dose mostly 130 µM), usual class: inhibitors; 350,000 tested, 0.28% active; recombinant TDP1, AlphaScreen DNA substrate cleavage; AID 485290; further: nearly all actives have a fitted effect of over 40% in size
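Tdp1 1 nM final; 15 min RT w/ cpd; substrate 15 nM, 5 min; beads 10 ug/ml, 10 min; AlphaScreen read. Neg ctrl: no enzyme.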
TDP1 cell CPT: DT40-hTDP1 cell growth loss with CPT; 420,000 tested, 12% active; AID 686979; chicken DT40 Tdp1-/-;hTDP1 cells + 20 nM CPT, ATP luminescence, 48 h; Potency, µM (highest dose often 46.2 µM), actives largely listed as inhibitors; further: nearly all actives have a fitted effect of over 55% in size
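Chicken DT40 Tdp1-/- cells stably complemented with human TDP1 were seeded at 400 cells/well in medium containing 20 nM camptothecin, exposed to pin-transferred compounds, and grown at 37 °C for at least 48 hr. Viability was read as ATP luminescence.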
RORgamma inh: inhibitors of mouse ROR gamma transcriptional activity | 310,000 tested, 5.4% active | Drosophila S2 Gal4-RORgamma UAS-luciferase reporter, 20 h | AID 2551 | Potency, µM (titrated, usually from 53.6 µM), usual class: inhibitors | P51450; further: nearly all actives have a fitted effect of over 60% in size
Target sequence (P51450 whole entry, looked up, the tested form may be a part): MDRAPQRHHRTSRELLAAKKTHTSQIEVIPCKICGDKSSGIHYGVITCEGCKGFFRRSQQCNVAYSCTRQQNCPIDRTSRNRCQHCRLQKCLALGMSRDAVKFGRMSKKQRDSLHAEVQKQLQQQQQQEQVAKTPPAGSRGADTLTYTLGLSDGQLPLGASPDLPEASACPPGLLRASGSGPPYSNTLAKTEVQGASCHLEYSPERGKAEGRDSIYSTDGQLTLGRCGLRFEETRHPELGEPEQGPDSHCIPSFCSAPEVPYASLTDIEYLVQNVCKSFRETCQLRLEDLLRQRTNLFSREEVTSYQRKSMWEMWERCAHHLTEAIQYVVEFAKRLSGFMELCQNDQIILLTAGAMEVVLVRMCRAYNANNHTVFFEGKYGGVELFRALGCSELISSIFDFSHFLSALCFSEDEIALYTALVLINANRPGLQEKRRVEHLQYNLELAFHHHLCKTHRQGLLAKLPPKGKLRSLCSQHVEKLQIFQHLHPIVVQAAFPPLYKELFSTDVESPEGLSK
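Compounds are pin-transferred onto Drosophila Schneider cells expressing a copper-inducible Gal4–ROR gamma transactivation domain fusion. After 1 hr, copper sulfate is added to 700 uM final; luciferase is read 20 hr later.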
Each line names hits and unclear results; the compound was inactive in the other large screens. Compounds with a hit are over-represented: about 19% of the library has one in this group of screens. The call rests on the fitted dose curve; in most records, active means well fitted curve in the direction sought with a large enough effect; inconclusive means small, poorly fitted or top-dose-only effect, or another doubt; inactive means no such curve, though single readings can be large; an effect the other way counts as inactive or inconclusive.

CC(C)(C)NC(=O)NC(=O)COC(=O)CNC(=O)c1cc(Cl)cc([N+](=O)[O-])c1	none
O=C(O)c1ccc(COc2ccccc2/C=C2\NC(=O)N(Cc3ccccc3F)C2=O)cc1	DT40 TDP1 no CPT inconclusive, TDP1 cell CPT inconclusive
CC(C)N(CCCNC(=O)c1nn(C)c2c1CS(=O)(=O)c1ccccc1-2)Cc1ccccc1	TDP1 cell CPT 16µM
COc1ccc(OC)c(C2CC(c3ccccc3)=NN2C(=S)Nc2ccccc2)c1 (stereo not given)	DT40 TDP1 no CPT 3.7µM, TDP1 cell CPT 3.7µM
Cc1ccccc1-n1sc2cc(F)ccc2c1=O	VP16 counter 2.8µM, DT40 TDP1 no CPT 2.6µM, TDP1 cell CPT 1.8µM, RORgamma inh 3.2µM
Cc1ccc(C)c(N2CCN(CCCNC(=O)c3cnn(-c4ccc(F)cc4)c3C3CCN(C(=O)OC(C)(C)C)CC3)CC2)c1	DT40 TDP1 no CPT 3.3µM, TDP1 cell CPT 4.1µM (no result: VP16 counter, RORgamma inh)
Cc1ccc(S(=O)(=O)N2CCN(C3CCN(Cc4ccccc4)CC3)CC2)cc1	DT40 TDP1 no CPT inconclusive
NC(=O)c1cccc(-c2cccc3nccn23)c1	none (no result: VP16 counter, TDP1 inh, RORgamma inh)
O=C(CSc1nc2c([nH]c3ccccc32)c(=O)n1-c1ccccc1)Nc1ccc(Cl)c(Cl)c1	DT40 TDP1 no CPT 10.3µM, TDP1 cell CPT 8.2µM (no result: VP16 counter, RORgamma inh)
CCOc1ccc2ccccc2c1/C=N/NC(=O)c1ccc(C)nc1	DT40 TDP1 no CPT inconclusive (no result: TDP1 inh)
CC(=O)Nc1ccccc1-c1ccccc1[N+](=O)[O-]	none (no result: VP16 counter, TDP1 inh, RORgamma inh)
Nc1c(N(CCC2=CCCCC2)C(=O)COc2ccc(F)cc2Cl)c(=O)[nH]c(=O)n1Cc1ccccc1	DT40 TDP1 no CPT 6.5µM, TDP1 cell CPT 5.8µM (no result: VP16 counter, TDP1 inh, RORgamma inh)
Cc1c(NC(=O)Nc2cccc(Cl)c2Cl)c(=O)n(-c2ccccc2)n1C	none
COC(=O)c1ccc(OCC(=O)NCCC2=CCCCC2)c(OC)c1	DT40 TDP1 no CPT 23µM, TDP1 cell CPT inconclusive (no result: VP16 counter, RORgamma inh)
O=C(Nc1ccnc(-c2cccnc2)n1)c1ccc(Cl)c(Cl)c1	none
O=C(Cc1cccc2ccccc12)N/N=C/c1ccc(F)cc1	DT40 TDP1 no CPT inconclusive, TDP1 cell CPT inconclusive
CCN(CC)c1ccc(NC(=O)COc2ccccc2C)cc1S(=O)(=O)Nc1ccccc1OC	DT40 TDP1 no CPT 14.6µM, TDP1 cell CPT inconclusive
O=C(O)c1ccc(N/N=C/c2ccc(-c3cc(Cl)ccc3Cl)o2)cc1	VP16 counter inconclusive, DT40 TDP1 no CPT inconclusive, TDP1 inh 71µM, TDP1 cell CPT 26µM, RORgamma inh inconclusive
O=[N+]([O-])c1cc([N+](=O)[O-])c(Oc2cncc(Cl)c2)cc1NN1CCCCC1	TDP1 cell CPT inconclusive (no result: TDP1 inh)
CCOc1ccc(-c2nnc3ccc(SCC(=O)Nc4nc5ccccc5s4)nn23)cc1	DT40 TDP1 no CPT 18.4µM, TDP1 cell CPT inconclusive, RORgamma inh inconclusive
CCOc1cc(C(=S)N2CCCCC2)ccc1OS(=O)(=O)c1ccc(Br)cc1	DT40 TDP1 no CPT 18.4µM, TDP1 cell CPT 20.6µM, RORgamma inh 7.08µM
Cc1cccc(C(=O)Nc2cccc3c2CCCC3)c1	DT40 TDP1 no CPT 9.2µM, TDP1 cell CPT 18µM (no result: TDP1 inh)
COc1cc2c(cc1OC)C(COc1ccc(F)cc1)N(C(=O)Cc1ccccc1)CC2 (stereo not given)	DT40 TDP1 no CPT inconclusive, TDP1 cell CPT inconclusive (no result: VP16 counter, RORgamma inh)
Brc1ccc(CNCCCSc2nnnn2-c2ccccc2)cc1	DT40 TDP1 no CPT 16µM, TDP1 cell CPT inconclusive (no result: VP16 counter, RORgamma inh)
CCN(CC)C(=S)SC1CCCCN(C(=O)c2ccccc2)C1=O (stereo not given)	TDP1 cell CPT 18.4µM
COc1ccc(C2SCCN2S(=O)(=O)c2ccc(F)cc2)cc1OC (stereo not given)	none
COc1ccc(-c2nnc(SCC(=O)NCCc3ccc(OC)c(OC)c3)nc2-c2ccc(OC)cc2)cc1	DT40 TDP1 no CPT 18µM, TDP1 cell CPT 18µM (no result: VP16 counter, TDP1 inh, RORgamma inh)
CCOc1ccc(C(=O)/C=C/c2cc(OC)c(OC)c(OC)c2)cc1	DT40 TDP1 no CPT 8.2µM, TDP1 cell CPT 10.3µM, RORgamma inh inconclusive
COC(=O)c1cc(=O)n(CCc2ccc(OC)c(OC)c2)c(=Nc2ccc(F)c(Cl)c2)s1	VP16 counter inconclusive, DT40 TDP1 no CPT inconclusive, TDP1 cell CPT inconclusive, RORgamma inh 17.8µM
CCOC(=O)c1[nH]c2c(c1Cc1ccccc1OC)C(=O)CC(c1ccc(OC)cc1)C2 (stereo not given)	DT40 TDP1 no CPT 23.1µM, TDP1 cell CPT inconclusive (no result: VP16 counter, RORgamma inh)
O=C(NC(NC(=S)Nc1ccccc1C(=O)O)C(Cl)(Cl)Cl)c1ccco1 (stereo not given)	none
Cc1ccc(NC(=O)C2CC(=O)N(c3ccc4c(c3)OCCO4)C2)cc1S(=O)(=O)N(C)C (stereo not given)	DT40 TDP1 no CPT inconclusive (no result: VP16 counter, RORgamma inh)
Cc1cccc(NC(=O)Cn2nnc(-c3cccs3)n2)c1C	none
